Test [1] can be described thus: qHTS assay to identify small molecule agonists of the RXR signaling pathway - cell viability counter screen (AID 1159529). Also: nearly all actives have a fitted effect of over 50% in size. Also: potency is read from the fitted curve at half-maximal effect.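 As to activity change, negative = cytotoxicity: HEK 293T cells carrying an RXR-alpha UAS beta-lactamase reporter.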 The following applies: RXR-alpha-bla HEK293T viability, CellTiter-Glo, 16 h; series mostly up to 76.8 µM. In a few lines:
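Steps: seed RXR-alpha-UAS-bla HEK 293T cells in assay medium containing 2% charcoal-stripped FBS; incubate 5 hr; add compounds in DMSO; incubate 16 hr at 37 C; after the bla read, add CellTiter-Glo and read luminescence at 30 min.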
(Quantitative high-throughput screening tests each substance at several concentrations.)

For test [2], the target named is Nuclear receptor subfamily 1 group I member 3 (Homo sapiens) (UniProt Q14994). The test can be described thus: qHTS assay to identify small molecule agonists of the constitutive androstane receptor (CAR) signaling pathway (AID 1224839). Also: nearly all actives have a fitted effect of over 15% in size. Also: potency is read from the fitted curve at half-maximal effect.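 As to activation: HepG2 cells stably carrying human CAR and a CYP2B6 luciferase reporter.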 As to conditions: HepG2 hCAR CYP2B6-luciferase, agonist mode, 24 h; series mostly up to 92.4 µM. In a few lines:
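Cells were plated and incubated 4 hrs, then dosed with compounds at 15 concentrations. PK11195 was added to 0.75 uM final. After 24 hrs at 37 C, luciferase luminescence was measured.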

Test [3] is described as follows: qHTS assay to identify small molecule agonists of the hypoxia (HIF-1) signaling pathway - cell viability counter screen (AID 1224844; calls by dose curve; also: nearly all actives have a fitted effect of over 50% in size; also: potency is read from the fitted curve at half-maximal effect). The following applies: HRE-bla ME-180 viability, CellTiter-Glo luminescence, 17 h; series mostly up to 76.8 µM. In a few lines:
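HRE-bla ME-180 cells, 2,000/well in 0.5% dialyzed FBS medium, treated 17 h at 37C with compounds. Viability read in the same wells as the bla reporter, by CellTiter-Glo luminescence after 30 min at room temperature.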

Test [4] in a line: qHTS RealTime-Glo MT Cell Viability Assay in HEK293 cells - 16 hour (AID 1224872). Also: nearly all actives have a fitted effect of over 50% in size. Also: potency is read from the fitted curve at half-maximal effect. As to activity change, negative = cytotoxicity: top concentration of the series differs between compounds. The following applies: RealTime-Glo luminescence; series mostly up to 76.8 µM. Put shortly:
(§1)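 Quantitative high-throughput screen of the Tox21 10K library in HEK293: cells and RealTime-Glo reagents plated together, compound added at 5 h, luminescence monitored through 40 h at 37 C.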

Test [5] in a line: qHTS RealTime-Glo MT Cell Viability Assay in HepG2 cells - 8 hour (AID 1224873). Also: nearly all actives have a fitted effect of over 55% in size. Also: potency is read from the fitted curve at half-maximal effect. The following applies: RealTime-Glo luminescence; series mostly up to 76.8 µM. Put shortly: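 HepG2 cells (600/well) mixed with RealTime-Glo MT reagent, settled 5 h at 37 C/5% CO2 before compound addition. Nonlytic NanoLuc luminescence from viable-cell prosubstrate reduction read repeatedly during 40 h treatment at 37 C.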

A short description of test [6]: A CellTox Green Cytotoxicity Assay to monitor cytotoxicity in HEK293 cells - 24 hour (AID 1224875). Also: nearly all actives have a fitted effect of over 45% in size. Also: potency is read from the fitted curve at half-maximal effect. As to conditions: CellTox Green fluorescence; series mostly up to 76.8 µM. Put shortly:
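HEK293 cells, 600/well, were preincubated 5 hours and then exposed to compounds at 37 C for up to 40 hours. A cell-impermeant cyanine dye staining dead-cell DNA was read by fluorescence at 0, 8, 16, 24, 32 and 40 h time points.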

A short description of test [7]: qHTS RealTime-Glo MT Cell Viability Assay in HEK293 cells - 24 hour (AID 1224886). Also: nearly all actives have a fitted effect of over 50% in size. Also: potency is read from the fitted curve at half-maximal effect. As to activity change, negative = cytotoxicity: top concentration of the series differs between compounds. The following applies: RealTime-Glo luminescence; series mostly up to 76.8 µM. Put shortly:
as §1

The nature of test [8]: qHTS assay to identify small molecule agonists of the androgen receptor (AR) signaling pathway in the presence of an antagonist - cell viability counter screen (AID 1259379). Also: nearly all actives have a fitted effect of over 25% in size. Also: potency is read from the fitted curve at half-maximal effect.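 As to activity change, negative = cytotoxicity: MDA-kb2 human breast cancer cells carrying an MMTV luciferase reporter.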 As to conditions: MDA-kb2 viability, CellTiter-Fluor, 16 h; series mostly up to 92.4 µM. Put shortly:
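MDA-kb2 cells (MMTV-luciferase, AR/GR), 3,000/well, 5 h attachment, then 3.0 µM nilutamide (final) and compounds at 15 concentrations. Viability by CellTiter-Fluor fluorescence after 16 h at 37 °C, 0% CO2, in the reporter wells.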

For test [9], the target named is Thyrotropin-releasing hormone receptor (Homo sapiens) (UniProt P34981). The test can be described thus: qHTS assay to identify small molecule agonists of the thyrotropin-releasing hormone receptor (TRHR) signaling pathway (AID 1346891; calls by dose curve;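 also: HEK293 cells expressing TRHR with calcium dye readout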). As to conditions: TRHR-HEK293 calcium fluorescence, agonist mode; series mostly up to 57.6 µM. In a few lines:
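Cells: TRHR-Hek293, seeded and incubated 18 h. Dye loading: 2 h at 37 °C. Compound added from DMSO stock by pin tool. Read-out: kinetic calcium fluorescence over 3 min.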

Test [10] is described as follows: Human pregnane X receptor (PXR) small molecule agonists, qHTS cell viability counter screen (AID 1346977). Also: nearly all actives have a fitted effect of over 50% in size. Also: potency is read from the fitted curve at half-maximal effect. As to conditions: PXR-Luc HepG2 viability, CellTiter-Fluor, 24 h; series mostly up to 92.4 µM. In a few lines:
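Cytotoxicity counter screen run in the same wells as the PXR luciferase assay, using PXR-Luc HepG2 cells in charcoal-stripped serum medium. Viability: CellTiter-Fluor fluorescence after 24hr compound treatment.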

Test [11] can be described thus: Caspase-3/7 induction in HepG2 cells by small molecules, qHTS cell viability counter screen (AID 1346981). Also: nearly all actives have a fitted effect of over 30% in size. Also: potency is read from the fitted curve at half-maximal effect. The following applies: CellTiter-Fluor fluorescence, 17 h; series mostly up to 92.4 µM. Put shortly: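 Wild-type HepG2 cells, 2,000/well, settled 5 hr at 37 C, 5% CO2 before compound addition. Viability read by CellTiter-Fluor fluorescence, reagent added after 16 hr compound exposure, then 1 hr at 37C, in the same wells as the caspase read.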

Test [12] addresses Cytochrome P450 2D6 (Homo sapiens) (UniProt P10635). The test can be described thus: Cytochrome P450 Family 2 Subfamily D Member 6 (CYP2D6) small molecule antagonists: luciferase reporter qHTS assay (AID 1671196). Also: nearly all actives have a fitted effect of over 50% in size. Also: potency is read from the fitted curve at half-maximal effect. As to conditions: P450-Glo CYP2D6 enzyme assay, luciferin luminescence, 1 h; series mostly up to 115 µM. Put shortly: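 Cell-free P450-Glo system: CYP2D6 with proluciferin substrate was pre-incubated with compound for 10 min, then reacted with NADPH regeneration for 1 h at room temperature. Luciferin product was detected after 20 min, and data were reported as relative luminescence units.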
Background: A reporter such as luciferase makes a cellular process visible.

Test [13] deals with Cytochrome P450 3A4 (Homo sapiens) (UniProt P08684). The test can be described thus: Cytochrome P450 Family 3 Subfamily A Member 4 (CYP3A4) small molecule antagonists: luciferase reporter qHTS assay (AID 1671201). Also: nearly all actives have a fitted effect of over 50% in size. Also: potency is read from the fitted curve at half-maximal effect. As to conditions: P450-Glo CYP3A4 enzyme, luciferin luminescence, 1 h; series mostly up to 115 µM. Put shortly:
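qHTS, 1536-well. CYP3A4 + proluciferin substrate, cpd 10 min RT → NADPH regen 1 h RT → detection reagent 20 min → luminescence (RLU). Ketoconazole positive control.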

Test [14] can be described thus: qHTS assay to test for compound auto fluorescence at 535 nm (green) in HepG2 cells (AID 720675). As to conditions: green autofluorescence 485/535 nm, 1 h; series mostly up to 46 µM.
The nature of test [15]: qHTS assay to test for compound auto fluorescence at 535 nm (green) in HEK293 cells (AID 720680). As to conditions: green autofluorescence 485/535 nm; series mostly up to 46 µM.
Test [16] is described as follows: qHTS assay to test for compound auto fluorescence at 535 nm (green) in HEK293 cell free culture (AID 720682). As to conditions: cell-free medium, green autofluorescence 485/535 nm; series mostly up to 46 µM. In a few lines: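 No cells present: wells hold DMEM supplemented with 10% FBS, into which compound or vehicle is pinned. Green emission is then recorded (485 nm excitation, 535 nm emission) and scaled to fluorescein.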

Test [17] is described as follows: qHTS assay to test for compound auto fluorescence at 590 nm (red) in HEK293 cell free culture (AID 720683). The following applies: cell-free medium autofluorescence, Ex540/Em590 red; series mostly up to 46 µM. In a few lines: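 Cell-free wells of DMEM with 10% FBS received compound, and intrinsic fluorescence was read at excitation/emission 540/590 nm. Values expressed as equivalence to Rose Bengal sodium.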

Test [18] can be described thus: qHTS assay to test for compound auto fluorescence at 590 nm (red) in HepG2 cell free culture (AID 720684). The following applies: cell-free medium autofluorescence, red 540/590 nm; series mostly up to 46 µM. In a few lines: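 Compound was pinned into wells holding MEM with 10% FBS and no cells, and red fluorescence was read at Ex/Em 540/590 nm. Signal is expressed as auto fluorescence equivalency relative to Rose Bengal sodium.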

The nature of test [19]: qHTS assay to test for compound auto fluorescence at 460 nm (blue) in HepG2 cell free culture (AID 720685). As to conditions: Cell-free culture medium, blue autofluorescence 405/460 nm; series mostly up to 46 µM. In a few lines: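 Compound (23 nL) or DMSO pinned into cell-free MEM with 10% FBS; blue fluorescence read at 405/460 nm excitation/emission, expressed as auto-fluorescence equivalency to triamterene.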

Test [20] in a line: qHTS assay to identify small molecule agonists of the estrogen receptor beta (ER-beta) signaling pathway - cell viability counter screen (AID 1259380). Also: nearly all actives have a fitted effect of over 30% in size. Also: potency is read from the fitted curve at half-maximal effect. As to conditions: ER-beta-bla HEK293T viability, CellTiter-Glo luminescence, 16 h; series mostly up to 92.4 µM. Put shortly: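 ER-beta-UAS-bla HEK293T cells in medium with 2% charcoal-stripped FBS, pre-incubated 6 hr, then treated 16 hr at 37C. Cytotoxicity read in the same wells by CellTiter-Glo luminescence after 30 min at room temperature.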

Molecules are shown by their SMILES. Values without a mark were called inactive. Inconclusive results are not listed. Active and inactive are the calls of the source. Unless noted, calls follow the shape of the dose curve; as a rule, active = well fitted curve in the direction sought with a large enough effect in the repeat runs; inconclusive = weak or mixed curves; inactive = no such curve, though single readings can be large; an effect the other way counts as inactive or inconclusive.
% is scaled to controls: 0 for no effect and ±100 for the full control effect.

Chain of Cytochrome P450 3A4 (Homo sapiens) (P08684 whole entry, looked up): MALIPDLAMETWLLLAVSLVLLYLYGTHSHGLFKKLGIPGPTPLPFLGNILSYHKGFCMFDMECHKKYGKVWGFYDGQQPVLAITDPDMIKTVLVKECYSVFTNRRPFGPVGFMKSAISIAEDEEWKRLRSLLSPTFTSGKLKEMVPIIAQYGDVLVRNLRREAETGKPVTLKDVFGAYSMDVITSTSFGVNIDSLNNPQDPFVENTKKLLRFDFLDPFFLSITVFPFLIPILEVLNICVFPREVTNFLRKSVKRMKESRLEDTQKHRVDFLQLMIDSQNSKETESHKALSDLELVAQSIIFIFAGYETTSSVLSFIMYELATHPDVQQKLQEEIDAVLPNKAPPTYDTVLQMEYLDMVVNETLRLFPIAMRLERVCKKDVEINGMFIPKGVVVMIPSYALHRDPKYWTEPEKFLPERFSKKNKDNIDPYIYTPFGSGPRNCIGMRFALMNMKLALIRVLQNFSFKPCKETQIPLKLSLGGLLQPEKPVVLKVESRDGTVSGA
Chain of Nuclear receptor subfamily 1 group I member 3 (Homo sapiens) (Q14994 whole entry, looked up): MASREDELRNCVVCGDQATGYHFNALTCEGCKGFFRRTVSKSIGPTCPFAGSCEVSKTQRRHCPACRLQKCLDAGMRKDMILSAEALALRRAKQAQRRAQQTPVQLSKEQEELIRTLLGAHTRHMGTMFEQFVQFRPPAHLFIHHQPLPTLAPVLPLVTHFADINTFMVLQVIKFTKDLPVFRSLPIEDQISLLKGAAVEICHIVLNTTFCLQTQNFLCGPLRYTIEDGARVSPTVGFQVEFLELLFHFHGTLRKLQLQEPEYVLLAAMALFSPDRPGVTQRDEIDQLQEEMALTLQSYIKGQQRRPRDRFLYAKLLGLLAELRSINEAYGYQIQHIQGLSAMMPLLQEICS
Chain of Thyrotropin-releasing hormone receptor (Homo sapiens) (P34981 whole entry, looked up): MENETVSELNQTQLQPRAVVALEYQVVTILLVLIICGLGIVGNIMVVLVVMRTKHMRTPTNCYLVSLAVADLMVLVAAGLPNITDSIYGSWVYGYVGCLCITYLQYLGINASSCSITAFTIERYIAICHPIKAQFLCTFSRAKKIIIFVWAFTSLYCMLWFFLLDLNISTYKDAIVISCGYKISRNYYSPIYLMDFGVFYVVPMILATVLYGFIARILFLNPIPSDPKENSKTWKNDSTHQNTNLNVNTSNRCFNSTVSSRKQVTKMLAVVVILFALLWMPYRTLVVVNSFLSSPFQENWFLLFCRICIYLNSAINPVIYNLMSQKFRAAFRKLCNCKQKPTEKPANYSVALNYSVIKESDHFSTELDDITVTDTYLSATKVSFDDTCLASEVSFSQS
Chain of Cytochrome P450 2D6 (Homo sapiens) (P10635 whole entry, looked up): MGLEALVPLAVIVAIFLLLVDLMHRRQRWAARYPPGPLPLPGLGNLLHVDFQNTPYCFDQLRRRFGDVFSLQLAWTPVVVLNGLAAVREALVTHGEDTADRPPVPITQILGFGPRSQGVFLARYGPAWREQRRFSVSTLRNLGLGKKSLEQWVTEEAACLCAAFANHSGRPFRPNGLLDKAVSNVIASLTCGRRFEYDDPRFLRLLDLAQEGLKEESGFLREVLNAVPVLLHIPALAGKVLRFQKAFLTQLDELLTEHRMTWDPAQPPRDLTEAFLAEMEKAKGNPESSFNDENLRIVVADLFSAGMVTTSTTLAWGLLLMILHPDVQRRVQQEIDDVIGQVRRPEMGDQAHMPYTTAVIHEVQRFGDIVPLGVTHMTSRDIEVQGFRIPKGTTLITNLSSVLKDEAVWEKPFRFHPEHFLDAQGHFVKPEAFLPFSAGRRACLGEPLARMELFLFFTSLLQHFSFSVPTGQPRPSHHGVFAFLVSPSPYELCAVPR

With `Cc1ccc2nc3sc(=O)sc3nc2c1`, the activity change, negative = cytotoxicity was -5.08% [at 15.8 µM] in [1]; 3.61% [at 15.8 µM] in test [4]; 3.52% [at 15.8 µM] in test [7]; -12.9% [at 19 µM] in [8]; -12.4% [at 19 µM] in test [10]; -0.0724% [at 19 µM] in [11]. Moreover, the activation in [2] is 7.43% [at 19 µM]; in [9], -0.107% [at 11.8 µM]. For the same compound, the Potency in test [3] is 7.37 µM (active). For the same compound, in [5], the viability change, negative = cytotoxic is 3.11% [at 15.8 µM]. Besides, the activity change in [6] is -5.16% [at 15.8 µM, hits give high values]. For the same compound, the activity change, negative = inhibition is 1.42% [at 23.6 µM] in test [12] and 0.418% [at 23.6 µM] in [13].
In the case of `CO/C=C(/C(=O)OC)c1ccccc1Oc1cc(Oc2ccccc2C#N)ncn1`, the Potency entry in test [14], in [15], in [16], in test [19] and in test [13] was “inactive” in each case. In addition, the result in test [17], in [18] and in [9] was inactive. Moreover, the Potency is 41.5 µM (active) in test [1]; 23.1 µM (active) in [8]; 51.8 µM (active) in [20]; 6.52 µM (active) in test [10]; 24.5 µM (active) in test [11]; 43.1 µM (active) in test [12].
For `N#Cc1cc([N+](=O)[O-])ccc1N`, the Potency entry in test [1], in [3], in test [4], in test [5], in test [6] and in test [7] was “inactive” in each case. Besides, the Potency result in [20], in test [12] and in test [13] was “inactive” each time. In addition, in test [9], the result was inactive.
For the compound `O=S(=O)(C(Cl)(Cl)Cl)C(Cl)(Cl)Cl`, the Potency was 21.9 µM (active) in test [1]; 12.3 µM (active) in test [3]; 12.3 µM (active) in test [4]; 38.9 µM (active) in test [5]; 21.9 µM (active) in test [6]; 11 µM (active) in [7]. In addition, the Potency was 61.1 µM (active) in [8]; 21.7 µM (active) in [20]; 61.1 µM (active) in [10]; 61.1 µM (active) in test [11]; 2 µM (active) in test [13]. Besides, the Potency entry in test [2] was “inactive”.
`Cc1cc(C)c(C(=O)P(=O)(c2ccccc2)c2ccccc2)c(C)c1`: the Potency in test [1] was 49 µM (active); in test [2], 15.4 µM (active); in test [3], 43.6 µM (active); in test [4], 43.6 µM (active); in test [7] it was 38.9 µM (active); in [20], 61.1 µM (active). Moreover, the Potency was 61.1 µM (active) in [10] and 5.03 µM (active) in test [13]. Moreover, in [6], the Potency result was “inactive”. Moreover, the outcome in test [9] was inactive.
For `O=C(c1ccc(Cl)cc1)c1ccc(Cl)cc1`, the Potency result in test [2] was “inactive”.
Consider `O=C1C(I)=CC(=C(c2cc(I)c(O)c(I)c2)c2ccccc2C(=O)O)C=C1I`, for which the Potency result in test [14], in test [15], in [16], in test [19], in [1] and in test [2] was “inactive” each time. Also, the Potency result in test [4], in test [5], in [6], in [7], in [8] and in [10] was “inactive” throughout. For the same compound, the Potency entry in test [12] and in test [13] was “inactive” throughout. For the same compound, the call in test [17] and in test [18] was inactive. The Potency in test [20] was 9.44 µM (active).
As for `O=[N+]([O-])c1c(Cl)c(Cl)cc(Cl)c1Cl`, the Potency entry in test [14], in test [15], in test [16], in test [19], in test [3] and in [4] was “inactive” each time. Further, the Potency entry in test [5], in test [7], in test [8], in [10], in [11] and in test [13] was “inactive” in each case. Besides, the compound was called inactive in test [17] and in [18]. Further, the Potency in [6] is 49 µM (active); in test [12], 35.6 µM (active).

These data come from PubChem BioAssay (Tox21).
